Tests used:
Experiment in all cases: log2 ratio of Biotin-Ahx-Ub-VS probe labelling (fragment/DMSO); higher = less target engagement (more negative = stronger competition), active = hit call of the paper (q ≤ 0.05, log2 ratio ≤ -1)
Settings in all cases: compound concentration: 200 uM; treatment time: 3 h
USP34 = USP34 (UniProt Q70CQ2)
Outline: (§1)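 Fragment (200 µM) or vehicle was incubated for 3 h with triplicate HEK293T lysate samples of 495 µg, which were then treated with Biotin-Ahx-Ub-VS at 0.5 µM final for 1 h. Labelled DUBs were enriched on NeutrAvidin, digested with LysC and trypsin, and analysed by diaPASEF LC-MS/MS. Values are average log2 fragment/vehicle ratios from an unpaired t-test on global-median-normalised Spectronaut label-free quantities, using proteins with ≥2 unique peptides.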

USP36 = target: T1, USP36 (UniProt Q9P275)
T1 sequence (whole entry): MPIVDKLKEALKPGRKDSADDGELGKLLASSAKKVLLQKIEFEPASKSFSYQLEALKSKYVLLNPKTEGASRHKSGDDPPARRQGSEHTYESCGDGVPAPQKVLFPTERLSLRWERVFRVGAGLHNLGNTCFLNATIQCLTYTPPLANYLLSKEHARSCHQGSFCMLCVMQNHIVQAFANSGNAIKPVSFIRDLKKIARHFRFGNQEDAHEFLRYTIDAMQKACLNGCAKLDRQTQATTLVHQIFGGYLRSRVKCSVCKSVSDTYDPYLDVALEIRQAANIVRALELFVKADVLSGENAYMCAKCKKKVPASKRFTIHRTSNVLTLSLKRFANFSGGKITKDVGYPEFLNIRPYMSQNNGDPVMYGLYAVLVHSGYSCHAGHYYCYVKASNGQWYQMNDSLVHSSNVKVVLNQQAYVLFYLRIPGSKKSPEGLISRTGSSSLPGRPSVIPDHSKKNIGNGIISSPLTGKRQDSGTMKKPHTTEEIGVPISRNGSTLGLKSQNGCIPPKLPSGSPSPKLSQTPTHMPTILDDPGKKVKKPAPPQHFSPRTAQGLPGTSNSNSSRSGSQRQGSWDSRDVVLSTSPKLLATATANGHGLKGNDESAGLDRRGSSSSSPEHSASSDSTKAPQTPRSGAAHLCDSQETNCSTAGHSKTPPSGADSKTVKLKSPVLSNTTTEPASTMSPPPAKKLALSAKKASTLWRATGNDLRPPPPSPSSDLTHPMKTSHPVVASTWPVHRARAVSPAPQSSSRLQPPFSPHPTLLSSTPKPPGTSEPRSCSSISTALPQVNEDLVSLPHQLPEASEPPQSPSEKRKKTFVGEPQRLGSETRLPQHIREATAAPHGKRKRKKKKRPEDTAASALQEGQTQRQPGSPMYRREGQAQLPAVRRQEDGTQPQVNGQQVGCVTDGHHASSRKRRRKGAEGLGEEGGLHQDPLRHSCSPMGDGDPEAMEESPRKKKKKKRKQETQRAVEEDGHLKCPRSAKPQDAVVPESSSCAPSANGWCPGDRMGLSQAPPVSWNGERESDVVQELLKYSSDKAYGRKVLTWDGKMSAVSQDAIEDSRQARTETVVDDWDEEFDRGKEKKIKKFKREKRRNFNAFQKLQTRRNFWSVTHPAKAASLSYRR
Outline: as §1

USP38 = target: T2, USP38 (UniProt Q8NB14)
T2 sequence (whole entry): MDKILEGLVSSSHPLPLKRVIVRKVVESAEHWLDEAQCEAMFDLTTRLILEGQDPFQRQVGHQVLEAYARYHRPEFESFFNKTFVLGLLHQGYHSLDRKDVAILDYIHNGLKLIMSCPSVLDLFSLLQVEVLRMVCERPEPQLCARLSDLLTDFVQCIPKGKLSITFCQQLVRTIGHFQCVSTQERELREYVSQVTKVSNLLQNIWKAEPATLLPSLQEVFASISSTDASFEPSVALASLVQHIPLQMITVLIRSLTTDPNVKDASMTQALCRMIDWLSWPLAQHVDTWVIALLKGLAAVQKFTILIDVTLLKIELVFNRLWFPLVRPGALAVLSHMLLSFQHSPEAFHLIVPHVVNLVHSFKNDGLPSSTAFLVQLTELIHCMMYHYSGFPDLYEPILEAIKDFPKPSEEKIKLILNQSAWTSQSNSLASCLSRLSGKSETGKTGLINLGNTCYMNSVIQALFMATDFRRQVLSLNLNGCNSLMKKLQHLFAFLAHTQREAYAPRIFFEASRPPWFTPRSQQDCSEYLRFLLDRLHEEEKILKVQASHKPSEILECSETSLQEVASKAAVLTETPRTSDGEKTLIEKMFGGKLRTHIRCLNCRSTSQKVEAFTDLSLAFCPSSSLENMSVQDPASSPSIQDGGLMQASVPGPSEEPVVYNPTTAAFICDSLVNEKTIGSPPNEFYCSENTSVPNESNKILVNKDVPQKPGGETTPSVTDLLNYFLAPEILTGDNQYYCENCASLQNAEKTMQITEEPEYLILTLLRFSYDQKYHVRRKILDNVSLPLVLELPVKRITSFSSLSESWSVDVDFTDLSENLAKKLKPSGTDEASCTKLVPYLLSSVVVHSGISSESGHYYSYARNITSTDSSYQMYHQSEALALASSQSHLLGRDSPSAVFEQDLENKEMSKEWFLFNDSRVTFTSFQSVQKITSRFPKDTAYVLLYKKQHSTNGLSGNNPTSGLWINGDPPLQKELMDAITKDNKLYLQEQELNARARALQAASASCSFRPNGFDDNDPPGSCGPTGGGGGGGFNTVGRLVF
Outline: as §1

USP39 = target: T3, USP39 (UniProt Q53GS9)
T3 sequence (whole entry): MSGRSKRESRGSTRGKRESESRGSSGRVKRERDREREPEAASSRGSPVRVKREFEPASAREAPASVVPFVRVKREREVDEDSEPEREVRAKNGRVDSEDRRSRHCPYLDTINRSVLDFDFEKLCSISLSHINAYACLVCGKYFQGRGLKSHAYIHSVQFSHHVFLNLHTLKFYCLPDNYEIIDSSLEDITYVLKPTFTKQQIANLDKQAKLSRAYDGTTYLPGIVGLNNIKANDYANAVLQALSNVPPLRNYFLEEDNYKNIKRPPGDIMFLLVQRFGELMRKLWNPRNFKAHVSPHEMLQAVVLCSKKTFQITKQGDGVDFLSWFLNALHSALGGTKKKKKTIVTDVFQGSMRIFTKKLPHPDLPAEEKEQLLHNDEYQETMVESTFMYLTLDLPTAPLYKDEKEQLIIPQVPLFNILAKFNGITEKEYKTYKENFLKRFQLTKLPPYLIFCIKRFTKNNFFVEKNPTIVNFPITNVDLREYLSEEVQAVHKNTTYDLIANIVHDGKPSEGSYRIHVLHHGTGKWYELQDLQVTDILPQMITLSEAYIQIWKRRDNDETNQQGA
Outline: as §1

USP4 = target: T4, USP4 (UniProt Q13107)
T4 sequence (whole entry): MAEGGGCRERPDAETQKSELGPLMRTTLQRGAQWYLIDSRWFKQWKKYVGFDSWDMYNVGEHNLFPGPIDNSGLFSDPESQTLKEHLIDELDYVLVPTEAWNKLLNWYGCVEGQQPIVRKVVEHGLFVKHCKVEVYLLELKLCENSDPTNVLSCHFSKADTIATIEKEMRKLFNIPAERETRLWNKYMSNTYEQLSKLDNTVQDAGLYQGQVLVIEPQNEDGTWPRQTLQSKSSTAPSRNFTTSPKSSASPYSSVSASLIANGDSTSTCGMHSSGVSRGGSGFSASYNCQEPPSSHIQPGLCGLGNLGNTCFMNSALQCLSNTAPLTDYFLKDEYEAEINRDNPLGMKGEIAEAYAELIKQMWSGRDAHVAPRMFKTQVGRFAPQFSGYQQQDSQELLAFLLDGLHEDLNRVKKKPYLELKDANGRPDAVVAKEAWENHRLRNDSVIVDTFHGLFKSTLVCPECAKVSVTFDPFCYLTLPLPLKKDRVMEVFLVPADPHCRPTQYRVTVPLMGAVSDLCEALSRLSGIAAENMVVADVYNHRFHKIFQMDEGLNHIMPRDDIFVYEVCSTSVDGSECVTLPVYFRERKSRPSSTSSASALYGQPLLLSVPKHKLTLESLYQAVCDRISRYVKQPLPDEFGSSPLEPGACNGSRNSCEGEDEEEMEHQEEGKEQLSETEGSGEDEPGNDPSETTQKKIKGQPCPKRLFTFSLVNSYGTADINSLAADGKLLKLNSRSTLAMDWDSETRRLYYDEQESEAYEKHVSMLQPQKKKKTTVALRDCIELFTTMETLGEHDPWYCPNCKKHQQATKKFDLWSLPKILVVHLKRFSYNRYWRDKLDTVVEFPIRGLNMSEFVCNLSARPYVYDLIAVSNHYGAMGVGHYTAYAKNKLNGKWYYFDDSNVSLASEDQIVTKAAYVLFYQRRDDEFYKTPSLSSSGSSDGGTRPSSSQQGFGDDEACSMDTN
Outline: as §1

Measured: log2 ratio of Biotin-Ahx-Ub-VS probe labelling

Chain of USP34 (Q70CQ2 whole entry, the tested form may be a part): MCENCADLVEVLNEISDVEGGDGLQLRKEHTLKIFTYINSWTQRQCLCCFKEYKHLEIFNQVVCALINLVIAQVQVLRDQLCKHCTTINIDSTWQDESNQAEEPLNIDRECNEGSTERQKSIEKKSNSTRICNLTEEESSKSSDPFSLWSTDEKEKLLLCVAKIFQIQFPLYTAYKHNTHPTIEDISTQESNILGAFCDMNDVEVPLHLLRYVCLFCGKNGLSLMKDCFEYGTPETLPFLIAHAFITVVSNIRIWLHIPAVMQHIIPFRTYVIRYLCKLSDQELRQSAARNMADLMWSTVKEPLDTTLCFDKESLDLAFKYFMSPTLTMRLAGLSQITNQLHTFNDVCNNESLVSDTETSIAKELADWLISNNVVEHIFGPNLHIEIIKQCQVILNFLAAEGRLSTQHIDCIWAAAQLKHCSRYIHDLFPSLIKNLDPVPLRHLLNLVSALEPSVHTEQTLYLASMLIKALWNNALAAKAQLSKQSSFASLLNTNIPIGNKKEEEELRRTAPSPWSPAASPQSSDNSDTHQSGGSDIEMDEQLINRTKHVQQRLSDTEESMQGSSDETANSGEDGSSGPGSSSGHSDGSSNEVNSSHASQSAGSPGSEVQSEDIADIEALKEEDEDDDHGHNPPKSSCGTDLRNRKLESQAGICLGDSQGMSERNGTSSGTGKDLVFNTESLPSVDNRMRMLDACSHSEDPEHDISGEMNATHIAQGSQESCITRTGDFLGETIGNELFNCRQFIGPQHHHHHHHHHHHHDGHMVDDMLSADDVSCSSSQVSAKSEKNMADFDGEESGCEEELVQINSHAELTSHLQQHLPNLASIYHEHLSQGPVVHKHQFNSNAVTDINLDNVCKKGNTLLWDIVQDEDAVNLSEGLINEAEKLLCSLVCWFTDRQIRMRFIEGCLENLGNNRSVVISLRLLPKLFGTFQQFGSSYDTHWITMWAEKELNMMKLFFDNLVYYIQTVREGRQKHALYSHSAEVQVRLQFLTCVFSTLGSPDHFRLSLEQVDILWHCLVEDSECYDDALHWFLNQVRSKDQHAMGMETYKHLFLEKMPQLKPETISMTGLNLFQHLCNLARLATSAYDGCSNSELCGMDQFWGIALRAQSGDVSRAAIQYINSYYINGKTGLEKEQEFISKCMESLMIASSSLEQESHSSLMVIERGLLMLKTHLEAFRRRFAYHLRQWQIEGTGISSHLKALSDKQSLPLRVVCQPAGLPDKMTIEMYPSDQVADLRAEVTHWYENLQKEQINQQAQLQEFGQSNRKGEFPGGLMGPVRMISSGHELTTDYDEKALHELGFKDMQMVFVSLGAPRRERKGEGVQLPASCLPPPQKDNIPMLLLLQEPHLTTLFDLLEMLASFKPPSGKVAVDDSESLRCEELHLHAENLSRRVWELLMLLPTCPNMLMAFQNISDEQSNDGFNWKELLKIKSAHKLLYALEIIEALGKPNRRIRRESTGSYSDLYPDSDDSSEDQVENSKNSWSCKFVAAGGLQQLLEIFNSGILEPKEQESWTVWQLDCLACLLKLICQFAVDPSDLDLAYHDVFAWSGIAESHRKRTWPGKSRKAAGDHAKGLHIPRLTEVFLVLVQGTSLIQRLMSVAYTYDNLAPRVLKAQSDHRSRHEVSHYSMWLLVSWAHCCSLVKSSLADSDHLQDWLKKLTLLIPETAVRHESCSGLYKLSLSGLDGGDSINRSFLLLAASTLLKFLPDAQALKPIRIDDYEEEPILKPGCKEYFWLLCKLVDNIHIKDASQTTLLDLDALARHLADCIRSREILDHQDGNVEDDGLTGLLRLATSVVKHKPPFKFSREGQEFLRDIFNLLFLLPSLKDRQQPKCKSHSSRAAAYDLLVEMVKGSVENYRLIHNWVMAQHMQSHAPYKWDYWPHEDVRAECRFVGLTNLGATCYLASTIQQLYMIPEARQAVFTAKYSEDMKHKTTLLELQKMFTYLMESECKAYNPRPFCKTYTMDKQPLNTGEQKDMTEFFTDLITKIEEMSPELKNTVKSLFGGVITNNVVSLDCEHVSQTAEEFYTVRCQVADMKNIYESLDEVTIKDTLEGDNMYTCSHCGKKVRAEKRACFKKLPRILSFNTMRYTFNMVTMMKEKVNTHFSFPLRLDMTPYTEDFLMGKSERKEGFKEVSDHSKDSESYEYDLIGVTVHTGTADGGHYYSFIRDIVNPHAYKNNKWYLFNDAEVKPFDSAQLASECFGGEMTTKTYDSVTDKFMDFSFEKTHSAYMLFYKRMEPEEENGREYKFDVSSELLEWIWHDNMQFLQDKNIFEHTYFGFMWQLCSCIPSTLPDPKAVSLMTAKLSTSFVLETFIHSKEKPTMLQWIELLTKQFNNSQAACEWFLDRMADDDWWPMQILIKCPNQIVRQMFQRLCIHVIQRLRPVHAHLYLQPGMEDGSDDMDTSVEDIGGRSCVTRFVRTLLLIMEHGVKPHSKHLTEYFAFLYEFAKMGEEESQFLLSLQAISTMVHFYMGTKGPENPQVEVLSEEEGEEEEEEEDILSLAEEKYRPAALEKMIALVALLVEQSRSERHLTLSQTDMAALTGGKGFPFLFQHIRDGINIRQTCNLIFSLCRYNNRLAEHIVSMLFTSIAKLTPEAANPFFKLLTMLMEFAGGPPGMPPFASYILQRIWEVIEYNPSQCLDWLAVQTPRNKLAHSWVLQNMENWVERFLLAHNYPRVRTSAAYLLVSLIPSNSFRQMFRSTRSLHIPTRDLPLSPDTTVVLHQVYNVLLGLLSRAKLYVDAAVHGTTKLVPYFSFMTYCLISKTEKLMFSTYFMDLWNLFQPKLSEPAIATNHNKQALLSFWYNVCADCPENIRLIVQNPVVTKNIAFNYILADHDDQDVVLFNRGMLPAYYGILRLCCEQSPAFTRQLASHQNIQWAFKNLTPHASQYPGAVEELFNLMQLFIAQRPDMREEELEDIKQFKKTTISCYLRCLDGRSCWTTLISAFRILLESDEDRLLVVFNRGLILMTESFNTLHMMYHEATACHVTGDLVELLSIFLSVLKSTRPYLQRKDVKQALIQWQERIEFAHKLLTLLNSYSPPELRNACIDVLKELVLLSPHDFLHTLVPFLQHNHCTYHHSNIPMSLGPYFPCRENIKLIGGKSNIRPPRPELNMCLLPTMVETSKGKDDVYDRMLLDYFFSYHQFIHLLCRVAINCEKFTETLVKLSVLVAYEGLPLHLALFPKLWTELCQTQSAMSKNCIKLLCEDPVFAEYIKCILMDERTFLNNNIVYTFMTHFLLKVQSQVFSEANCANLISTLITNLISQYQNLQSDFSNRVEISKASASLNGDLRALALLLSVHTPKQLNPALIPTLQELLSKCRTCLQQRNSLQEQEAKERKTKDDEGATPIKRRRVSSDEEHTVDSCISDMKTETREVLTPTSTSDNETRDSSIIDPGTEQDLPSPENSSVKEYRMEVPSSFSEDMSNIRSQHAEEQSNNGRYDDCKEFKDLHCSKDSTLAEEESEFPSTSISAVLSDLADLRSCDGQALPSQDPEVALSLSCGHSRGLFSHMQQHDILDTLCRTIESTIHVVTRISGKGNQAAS

Cl.Cn1cnc2cc(CNC(=O)CCl)ccc21
inactive: USP34 -0.0912 | USP36 -0.188 | USP38 -0.21 | USP39 -0.337 | USP4 -0.0327

From the supplement of paper PMC11732987, “Enantioselective OTUD7B fragment discovery through chemoproteomics screening and high-throughput optimisation” (Communications Chemistry, 2025)
